Where “and” joins values, the source holds several entries; their conditions need not be identical. Equal values may be shown once. Hit rate of the full screen: of about 5,500 compounds, about 2,000 (36%) were called active. Roughly 18% stayed inconclusive and do not appear here. Rule as the data show it: active = normalized growth mostly below about 0.91 (no sharp cut-off); inconclusive = no clear call, values can overlap the other calls; inactive = mostly above about 0.92. This is one part of the list.
Assay: chemical genetic growth profiling, strain panel (AID 1159580);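 also: tested at 20 µM; growth read once vehicle control cultures reached saturation at 30 °C; 1 = growth at the plate median or of vehicle wells; lower values mean less growth of the strain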
Details: S. cerevisiae deletion strains, growth OD

Measured: normalized growth

CC(=O)OC1CCC2(C)C3CC(=O)C4(C)C(CC5OC6(CCC(C)CO6)[C@@H](C)C54)C3CC[C@H]2C1 (stereo not given in full)
inactive: locus YAL013W, strain DEP1, hits give low values 0.982 | locus YAL021C, strain ccr4, hits give low values 0.987 | locus YAL026C, strain drs2, hits give low values 0.991 | locus YAL030W, strain snc1, hits give low values 0.981 | locus YBL061C, strain skt5, hits give low values 0.982 | locus YBR009C, strain hhf1, hits give low values 0.991 | locus YBR021W, strain FUR4, hits give low values 1.07 | locus YBR023C, strain chs3, hits give low values 0.994 | locus YBR171W, strain sec66, hits give low values 0.984 | locus YBR229C, strain ROT2, hits give low values 0.99 | locus YBR231C, strain swc5, hits give low values 1.01 | locus YBR279W, strain paf1, hits give low values 0.987 | locus YCL011C, strain gbp2, hits give low values 0.979 | locus YCL016C, strain dcc1, hits give low values 0.98 | locus YCL029C, strain bik1, hits give low values 0.963 | locus YCL069W, strain vba3, hits give low values 1.01 | locus YCR088W, strain abp1, hits give low values 0.994 | locus YDL005C, strain med2, hits give low values 0.975 | locus YDL035C, strain GPR1, hits give low values 1.01 | locus YDL040C, strain nat1, hits give low values 0.99 | locus YDL074C, strain BRE1, hits give low values 0.983 | locus YDL101C, strain DUN1, hits give low values 0.992 | locus YDL185W, strain tfp1, hits give low values 0.952 | locus YDL192W, strain arf1, hits give low values 0.986 | locus YDR001C, strain nth1, hits give low values 0.988 | locus YDR069C, strain doa4, hits give low values 0.968 | locus YDR101C, strain arx1, hits give low values 1 | locus YDR137W, strain rgp1, hits give low values 0.973 | locus YDR159W, strain sac3, hits give low values 1.03 | locus YDR162C, strain NBP2, hits give low values 0.972 | locus YDR195W, strain ref2 0.942 | locus YDR297W, strain sur2, hits give low values 0.978 | locus YDR318W, strain mcm21, hits give low values 0.996 | locus YDR334W, strain swr1, hits give low values 0.985 | locus YDR335W, strain msn5, hits give low values 0.978 | locus YDR388W, hits give low values 0.978 | locus YDR392W, strain spt3, hits give low values 1.01 | locus YDR502C, strain sam2, hits give low values 0.971 | locus YEL003W, strain gim4, hits give low values 0.986 | locus YEL037C, strain rad23, hits give low values 0.998 | locus YEL061C, strain CIN8 (second series), hits give low values 0.999 | locus YER015W, strain faa2, hits give low values 0.988 | locus YER016W, strain bim1, hits give low values 0.96 | locus YER110C, hits give low values 0.97 | locus YER111C, strain swi4, hits give low values 0.995 | locus YER155C, strain BEM2 (second series), hits give low values 0.999 | locus YER155C, strain BEM2, hits give low values 1.01 | locus YER167W, strain BCK2, hits give low values 1.01 | locus YFR010W, strain ubp6, hits give low values 1 | locus YGL078C, strain dbp3, hits give low values 0.988 | locus YGL086W, strain mad1, hits give low values 0.993 | locus YGL167C, strain pmr1, hits give low values 0.99 | locus YGL173C, strain kem1, hits give low values 1.01 | locus YGL227W, strain vid30, hits give low values 0.974 | locus YGL240W, strain doc1, hits give low values 0.98 | locus YGL248W, strain PDE1, hits give low values 0.991 | locus YGL253W, strain hxk2, hits give low values 0.976 | locus YGR078C, strain PAC10, hits give low values 0.986 | locus YGR135W, strain pre9, hits give low values 0.977 | locus YGR252W, strain gcn5, hits give low values 0.986 | locus YHR013C, strain ard1, hits give low values 0.957 | locus YHR027C, strain rpn1, hits give low values 0.982 | locus YHR030C, strain SLT2, hits give low values 0.977 | locus YHR079C, strain IRE1 (second series), hits give low values 0.987 | locus YHR079C, strain IRE1, hits give low values 1.01 | locus YHR094C, strain hxt1, hits give low values 0.975 | locus YHR129C, strain ARP1, hits give low values 0.982 | locus YHR142W, strain chs7, hits give low values 0.955 | locus YHR200W, strain rpn10, hits give low values 0.993 | locus YIL066C, strain RNR3, hits give low values 0.988 | locus YIL073C, strain SPO22, hits give low values 0.931 | locus YIL125W, strain kgd1, hits give low values 0.974 | locus YIR030C, strain dcg1, hits give low values 0.988 | locus YJL092W, strain hpr5, hits give low values 0.985 | locus YJL095W, strain BCK1 (second series), hits give low values 0.981 | locus YJL095W, strain BCK1, hits give low values 0.962 and 1 | locus YJL115W, strain asf1, hits give low values 0.958 | locus YJL129C, strain trk1, hits give low values 0.969 | locus YJL134W, strain LCB3, hits give low values 0.99 | locus YJL154C, strain vps35, hits give low values 0.986 | locus YJL164C, strain tpk1, hits give low values 0.993 | locus YJL166W, strain qcr8, hits give low values 0.965 | locus YJL168C, strain set2, hits give low values 0.983 | locus YJL187C, strain SWE1 (second series), hits give low values 0.977 | locus YJR066W, strain TOR1, hits give low values 0.934 | locus YJR075W, strain HOC1, hits give low values 0.988 | locus YKL009W, strain mrt4, hits give low values 0.983 | locus YKL068W, hits give low values 0.981 | locus YKL085W, strain MDH1 (second series), hits give low values 0.988 | locus YKL085W, strain MDH1, hits give low values 0.988 | locus YKL160W, strain elf1, hits give low values 0.964 | locus YKR001C, strain vps1, hits give low values 0.992 | locus YKR026C, strain gcn3, hits give low values 1 | locus YKR091W, strain srl3, hits give low values 0.964 | locus YLL001W, strain dnm1, hits give low values 1.01 | locus YLL026W, hits give low values 0.977 | locus YLL041C, strain sdh2, hits give low values 0.992 | locus YLR027C, strain aat2, hits give low values 0.965 | locus YLR039C, strain RIC1, hits give low values 0.994 | locus YLR058C, strain SHM2, hits give low values 0.982 | locus YLR102C, strain apc9, hits give low values 0.972 | locus YLR113W, strain HOG1, hits give low values 0.976 | locus YLR221C, strain rsa3, hits give low values 1.01 | locus YLR258W, strain gsy2, hits give low values 0.961 | locus YLR262C, strain YPT6 (second series), hits give low values 0.974 | locus YLR268W, strain sec22, hits give low values 0.984 | locus YLR320W, strain mms22, hits give low values 1.03 | locus YLR342W, strain FKS1 (second series), hits give low values 1.03 | locus YLR342W, strain FKS1, hits give low values 0.975 | locus YLR357W, strain rsc2, hits give low values 0.964 | locus YLR370C, strain arc18, hits give low values 0.973 | locus YLR371W, strain rom2, hits give low values 0.992 | locus YLR384C, strain iki3, hits give low values 0.983 | locus YLR418C, strain cdc73, hits give low values 1.02 | locus YML016C, strain PPZ1, hits give low values 1.01 | locus YML032C, strain rad52, hits give low values 0.996 | locus YML120C, strain ndi1, hits give low values 0.989 | locus YML124C, strain tub3, hits give low values 0.982 | locus YMR058W, strain fet3, hits give low values 0.979 | locus YMR078C, strain ctf18, hits give low values 0.986 | locus YMR125W, strain sto1, hits give low values 0.986 | locus YMR129W, hits give low values 0.975 | locus YMR205C, strain PFK2, hits give low values 1 | locus YMR223W, strain ubp8, hits give low values 0.981 | locus YMR231W, strain pep5, hits give low values 0.989 | locus YMR263W, strain SAP30, hits give low values 0.979 | locus YMR307W, strain GAS1, hits give low values 1.06 | locus YNL067W, strain RPL9B, hits give low values 0.967 | locus YNL071W, strain lat1, hits give low values 1 | locus YNL153C, strain GIM3, hits give low values 0.973 | locus YNL183C, strain NPR1, hits give low values 0.956 | locus YNL209W, strain ssb2, hits give low values 1 | locus YNL233W, strain BNI4, hits give low values 0.989 | locus YNL248C, strain rpa49, hits give low values 0.955 | locus YNL250W, strain rad50, hits give low values 0.969 | locus YNL271C, strain bni1, hits give low values 0.994 | locus YNL298W, strain CLA4, hits give low values 0.973 | locus YNL307C, strain MCK1, hits give low values 0.974 | locus YNL322C, strain KRE1 (second series), hits give low values 0.98 | locus YNR049C, strain mso1, hits give low values 0.966 | locus YNR052C, strain pop2, hits give low values 0.976 | locus YOL006C, strain TOP1, hits give low values 1.06 | locus YOL012C, strain htz1 0.635 | locus YOL147C, strain pex11, hits give low values 0.965 | locus YOR001W, strain rrp6, hits give low values 1.03 | locus YOR061W, strain CKA2, hits give low values 0.997 | locus YOR069W, strain VPS5, hits give low values 0.99 | locus YOR070C, strain gyp1, hits give low values 0.993 | locus YOR080W, strain dia2, hits give low values 0.974 | locus YOR083W, strain WHI5, hits give low values 0.974 | locus YOR106W, strain vam3, hits give low values 0.963 | locus YOR136W, strain idh2, hits give low values 0.981 | locus YOR144C, strain elg1, hits give low values 0.982 | locus YOR184W, strain ser1, hits give low values 1.01 | locus YOR231W, strain MKK1, hits give low values 0.988 | locus YOR265W, strain rbl2, hits give low values 0.968 | locus YOR270C, strain vph1, hits give low values 0.999 | locus YOR290C, strain snf2, hits give low values 0.96 | locus YOR316C, strain cot1, hits give low values 0.97 | locus YPL051W, strain arl3, hits give low values 0.977 | locus YPL078C, strain atp4, hits give low values 0.979 | locus YPL106C, strain sse1, hits give low values 0.986 | locus YPL240C, strain hsp82, hits give low values 0.982 | locus YPL241C, strain CIN2, hits give low values 0.994 | locus YPL256C, strain CLN2, hits give low values 0.993 | locus YPR119W, strain clb2, hits give low values 0.995 | locus YPR141C, strain kar3, hits give low values 0.97 | locus YPR163C, strain tif3, hits give low values 0.962 | locus YPR167C, strain met16, hits give low values 0.988 | strain wtn01, hits give low values 0.985

From PubChem BioAssay AID1159580 (chemical genetic matrix, 2015)
